Measured values as given in PubChem BioAssay.
Where “and” joins values, the source holds several entries; their conditions need not be identical. Equal entries are not always repeated. Calls of active or inactive are those of the source. The rule behind the calls is not given here.

assay: IRF3 reporter activation in THP-1 macrophages, cell-based, PMA-stimulated THP-1, luminescence (AID 1053176); conditions: PMA-differentiated THP-1, IRF3 reporter luminescence; stronger effect = higher value

Fraction signal, inactive:
Clc1ccc(CNc2nccc(-c3cnn4ncccc34)n2)cc1 0
CN1C(=O)C(c2c[nH]c3ccccc23)=C(c2c[nH]c3ccccc23)C1=O -0.0095
CCc1cccc(NC(=O)Nc2ccc(Oc3ccc4nc(NC(=O)OC)[nH]c4c3)cc2)c1 -0.002
O=C1NC(=O)C(c2c[nH]c3ccccc23)=C1c1c[nH]c2ccccc12 -0.0025
COc1cc2ncn(-c3cc(OCc4ccccc4S(C)(=O)=O)c(C#N)s3)c2cc1OC 0.0015
Cn1cc(/C=C2\C(=O)Nc3cccnc32)c2ccccc21 -0.0095
COc1cc(N2CCN(C(C)C)CC2)ccc1Nc1nc(Nc2ccc(F)cc2C(N)=O)c2cc[nH]c2n1 0.001
NC(=O)c1ccc2c(-c3ccnc(NCCCO)n3)c(-c3ccc(F)cc3)nn2c1 0.003
Fc1ccc(-c2ncn(C3CCNCC3)c2-c2ccnc(Oc3ccc4c(c3)OCO4)n2)cc1 -0.0065
Fc1cccc(COc2ccc(Nc3ncnc4sc(-c5ccco5)cc34)cc2Cl)c1 -0.0105
Cc1ccc(O)cc1Nc1ccnc2cc(-c3ccccn3)ccc12 0.014
COc1ccc(-c2coc3ncnc(N)c23)cc1 0.002
Cn1c(=O)c(Oc2ccc(F)cc2F)cc2cnc(NC3CCOCC3)nc21 -0.007
N#Cc1c(NC(=O)c2ccccc2F)sc2c1CCCC2 -0.0035
COc1ccc(-c2oc3ncnc(N)c3c2-c2ccc(NC(=O)Nc3cc(C(F)(F)F)ccc3F)cc2)cc1 0.007
CN(C)CCOc1ccc(-c2nc(-c3ccc4c(c3)CC/C4=N\O)c(-c3ccncc3)[nH]2)cc1 -0.008
COc1ccc(COc2ccc(Cc3cnc(N)nc3N)cc2OC)cc1 -0.003
CS(=O)(=O)Nc1ccc(-c2ccc3c(NC(=O)C4CC4)n[nH]c3c2)cc1 -0.009
Cn1cc(C2=C(c3c4n(c5ccccc35)CCC(CN)C4)C(=O)NC2=O)c2ccccc21 (stereo not given) -0.001
Cn1cc(C2=C(c3cn(CCCSC(=N)N)c4ccccc34)C(=O)NC2=O)c2ccccc21 -0.0115
Fc1ccc(-c2c(-c3ccncc3)nc3n2CCS3)cc1 -0.0075
Cc1cc(O)cc(C)c1/C=C/c1cncc(C(=O)N(C)C)c1 0.0095
CS(=O)(=O)CCNCc1nc(-c2ccc3ncnc(Nc4ccc(F)c(Cl)c4)c3c2)cs1 0.002
Nc1ncnc2occ(-c3ccc(NC(=O)Nc4cc(C(F)(F)F)ccc4F)cc3)c12 -0.0025 and -0.0215
Nc1nccc(-c2c(-c3ccc(F)cc3)ncn2C2CCNCC2)n1 0.0105 and -0.008
